Columns and labels:
Experiment in all cases: DAPPL (digital affinity profiling via proximity ligation, sequencing); 10 mM Tris-HCl pH 7.5, 50 mM NaCl, 1 mM DTT, 4% glycerol, room temperature, 30 min; GST-TFs on glutathione beads, 16-mer random dsDNA library, 0.1% formaldehyde crosslink after washing; high values mean tight binding
FLI1 = target: T1, FLI1 (Homo sapiens, UniProt Q01543 1-452); settings: protein: recombinant; tags: N-terminal GST; dsDNA, one strand shown
T1 sequence: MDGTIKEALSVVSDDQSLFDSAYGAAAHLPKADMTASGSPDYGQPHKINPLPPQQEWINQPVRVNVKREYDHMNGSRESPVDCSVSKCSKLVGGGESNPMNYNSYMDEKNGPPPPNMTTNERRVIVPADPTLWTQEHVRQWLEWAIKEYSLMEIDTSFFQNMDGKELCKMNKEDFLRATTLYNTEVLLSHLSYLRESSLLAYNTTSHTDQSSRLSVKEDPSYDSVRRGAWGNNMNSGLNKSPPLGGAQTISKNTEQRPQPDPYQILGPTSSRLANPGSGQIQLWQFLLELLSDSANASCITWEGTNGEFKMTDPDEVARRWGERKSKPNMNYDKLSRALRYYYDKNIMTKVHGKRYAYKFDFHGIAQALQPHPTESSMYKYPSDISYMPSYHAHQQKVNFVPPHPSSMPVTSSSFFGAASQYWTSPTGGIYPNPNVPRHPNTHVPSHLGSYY
Method in brief: (§1)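 Human transcription factors carrying a GST fusion were produced in yeast, bound to glutathione beads, tagged with DNA barcodes and pooled together with a tag-only sample. Each pool was held with 200 nmole of a random double-stranded 16-mer DNA library in Tris/NaCl/DTT/glycerol buffer for 30 min at room temperature, then washed, crosslinked in 0.1% formaldehyde, proximity-ligated with BsaI/T4 ligase (1 h, 37 °C), PCR-amplified and sequenced on an Illumina NextSeq500. Binding signal is the read frequency of each hexamer for a given factor divided by its frequency in the tag-only sample.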

ELK1 = target: T2, ELK1 (Homo sapiens, UniProt P19419 1-428); settings: protein: recombinant; tags: N-terminal GST; dsDNA, one strand shown
T2 sequence: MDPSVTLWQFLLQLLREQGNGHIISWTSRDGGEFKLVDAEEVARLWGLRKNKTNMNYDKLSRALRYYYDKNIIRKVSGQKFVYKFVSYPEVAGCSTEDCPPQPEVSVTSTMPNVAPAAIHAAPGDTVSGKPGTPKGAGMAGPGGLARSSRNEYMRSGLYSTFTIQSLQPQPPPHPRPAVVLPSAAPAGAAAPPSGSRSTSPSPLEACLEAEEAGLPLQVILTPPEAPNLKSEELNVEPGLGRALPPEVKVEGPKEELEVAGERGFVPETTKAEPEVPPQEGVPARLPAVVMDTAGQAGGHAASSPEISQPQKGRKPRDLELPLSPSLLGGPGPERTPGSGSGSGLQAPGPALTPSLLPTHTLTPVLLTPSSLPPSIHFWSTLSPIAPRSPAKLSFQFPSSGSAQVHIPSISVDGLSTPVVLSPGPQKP
Method in brief: as §1

GABPA = target: T3, GABPA (Homo sapiens, UniProt Q06546 1-454); settings: protein: recombinant; tags: N-terminal GST; dsDNA, one strand shown
T3 sequence: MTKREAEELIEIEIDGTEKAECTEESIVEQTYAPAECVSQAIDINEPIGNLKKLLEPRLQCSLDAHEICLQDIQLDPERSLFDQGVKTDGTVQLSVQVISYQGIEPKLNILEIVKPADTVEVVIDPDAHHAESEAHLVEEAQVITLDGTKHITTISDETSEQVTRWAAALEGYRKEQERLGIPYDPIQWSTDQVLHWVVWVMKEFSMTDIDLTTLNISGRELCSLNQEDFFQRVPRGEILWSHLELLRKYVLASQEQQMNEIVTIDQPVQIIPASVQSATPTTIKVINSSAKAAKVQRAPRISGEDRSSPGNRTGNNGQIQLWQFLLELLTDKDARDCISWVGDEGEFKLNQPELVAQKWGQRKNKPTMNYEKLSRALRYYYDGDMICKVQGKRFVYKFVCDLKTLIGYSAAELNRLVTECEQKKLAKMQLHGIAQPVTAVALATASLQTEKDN
Method in brief: as §1

ERG = target: T4, ERG (Homo sapiens, UniProt P11308 1-479); settings: protein: recombinant; tags: N-terminal GST; dsDNA, one strand shown
T4 sequence: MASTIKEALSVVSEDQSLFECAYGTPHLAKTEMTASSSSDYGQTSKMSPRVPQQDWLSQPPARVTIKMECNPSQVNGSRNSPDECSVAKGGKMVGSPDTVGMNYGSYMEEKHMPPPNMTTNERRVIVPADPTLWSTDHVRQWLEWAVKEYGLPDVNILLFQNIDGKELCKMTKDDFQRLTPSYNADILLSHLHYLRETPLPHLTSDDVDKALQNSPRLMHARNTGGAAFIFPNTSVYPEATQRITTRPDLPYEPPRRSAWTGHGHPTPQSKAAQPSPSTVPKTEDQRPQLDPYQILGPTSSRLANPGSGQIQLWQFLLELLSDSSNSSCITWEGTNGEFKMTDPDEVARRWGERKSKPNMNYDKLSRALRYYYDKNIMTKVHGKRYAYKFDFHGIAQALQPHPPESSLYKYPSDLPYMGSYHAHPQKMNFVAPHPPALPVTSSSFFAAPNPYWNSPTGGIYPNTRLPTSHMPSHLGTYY
Method in brief: as §1

ELF1 = ELF1 (Homo sapiens, UniProt P32519 1-619); settings: protein: recombinant; tags: N-terminal GST; dsDNA, one strand shown
Chain of ELF1 (P32519 whole entry): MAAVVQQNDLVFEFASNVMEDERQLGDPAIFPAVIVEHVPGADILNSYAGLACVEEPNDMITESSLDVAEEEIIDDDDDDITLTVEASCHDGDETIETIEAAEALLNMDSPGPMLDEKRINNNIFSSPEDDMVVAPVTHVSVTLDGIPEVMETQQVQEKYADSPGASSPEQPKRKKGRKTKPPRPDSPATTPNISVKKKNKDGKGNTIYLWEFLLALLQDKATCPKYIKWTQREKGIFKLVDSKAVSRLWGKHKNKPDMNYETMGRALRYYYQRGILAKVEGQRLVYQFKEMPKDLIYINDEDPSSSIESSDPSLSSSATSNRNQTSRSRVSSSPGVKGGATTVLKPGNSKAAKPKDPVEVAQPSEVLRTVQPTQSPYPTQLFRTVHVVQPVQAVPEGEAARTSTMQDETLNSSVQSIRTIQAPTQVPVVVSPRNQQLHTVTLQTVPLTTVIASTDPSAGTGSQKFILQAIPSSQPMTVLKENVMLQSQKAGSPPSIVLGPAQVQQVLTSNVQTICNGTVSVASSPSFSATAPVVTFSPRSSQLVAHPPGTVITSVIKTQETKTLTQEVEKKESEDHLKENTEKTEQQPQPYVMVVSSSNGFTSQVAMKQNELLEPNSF
Method in brief: as §1

EHF = target: T5, EHF (Homo sapiens, UniProt Q9NZC4 1-300); settings: protein: recombinant; tags: N-terminal GST; dsDNA, one strand shown
T5 sequence: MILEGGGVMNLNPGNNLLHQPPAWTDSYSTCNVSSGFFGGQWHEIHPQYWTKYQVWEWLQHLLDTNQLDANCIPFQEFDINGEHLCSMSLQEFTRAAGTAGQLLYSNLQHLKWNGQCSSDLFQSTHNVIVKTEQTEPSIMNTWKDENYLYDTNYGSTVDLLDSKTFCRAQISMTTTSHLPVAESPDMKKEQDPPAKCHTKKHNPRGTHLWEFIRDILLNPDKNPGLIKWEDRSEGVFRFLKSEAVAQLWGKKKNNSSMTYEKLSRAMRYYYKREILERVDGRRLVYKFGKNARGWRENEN
Method in brief: as §1

SPI1 = SPI1 (Homo sapiens, UniProt P17947 1-270); settings: protein: recombinant; tags: N-terminal GST; dsDNA, one strand shown
Method in brief: as §1

SPIB = SPIB (Homo sapiens, UniProt Q01892 1-262); settings: protein: recombinant; tags: N-terminal GST; dsDNA, one strand shown
Chain of SPIB (Q01892 whole entry): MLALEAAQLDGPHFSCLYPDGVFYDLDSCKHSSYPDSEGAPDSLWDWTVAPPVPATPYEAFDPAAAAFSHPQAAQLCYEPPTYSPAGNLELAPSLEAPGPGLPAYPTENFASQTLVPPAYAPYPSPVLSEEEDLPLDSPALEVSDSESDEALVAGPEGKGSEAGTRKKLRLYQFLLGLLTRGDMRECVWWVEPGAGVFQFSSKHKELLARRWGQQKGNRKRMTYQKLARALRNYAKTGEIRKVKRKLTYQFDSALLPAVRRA
Method in brief: as §1

ELK3 = target: T6, ELK3 (Homo sapiens, UniProt P41970 1-407); settings: protein: recombinant; tags: N-terminal GST; dsDNA, one strand shown
T6 sequence: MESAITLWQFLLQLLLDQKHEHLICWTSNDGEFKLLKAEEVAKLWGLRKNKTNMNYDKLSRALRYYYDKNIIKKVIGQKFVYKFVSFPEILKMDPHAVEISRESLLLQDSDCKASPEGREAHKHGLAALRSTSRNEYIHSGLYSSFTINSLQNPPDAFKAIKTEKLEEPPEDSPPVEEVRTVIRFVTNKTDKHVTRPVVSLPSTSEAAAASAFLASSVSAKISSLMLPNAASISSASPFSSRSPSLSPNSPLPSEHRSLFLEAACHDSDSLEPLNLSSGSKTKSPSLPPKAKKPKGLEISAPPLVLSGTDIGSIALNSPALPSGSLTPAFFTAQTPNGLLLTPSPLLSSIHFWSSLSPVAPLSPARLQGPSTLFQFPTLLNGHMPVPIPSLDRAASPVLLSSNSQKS
Method in brief: as §1

FEV = target: T7, FEV (Homo sapiens, UniProt Q99581 1-238); settings: protein: recombinant; tags: N-terminal GST; dsDNA, one strand shown
T7 sequence: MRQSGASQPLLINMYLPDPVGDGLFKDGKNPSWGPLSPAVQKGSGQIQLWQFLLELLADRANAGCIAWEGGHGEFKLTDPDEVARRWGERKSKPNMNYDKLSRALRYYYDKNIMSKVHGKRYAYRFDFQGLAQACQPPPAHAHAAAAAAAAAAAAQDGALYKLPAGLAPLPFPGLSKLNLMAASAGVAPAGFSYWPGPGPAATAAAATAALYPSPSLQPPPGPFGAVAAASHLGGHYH
Method in brief: as §1

ETV5 = ETV5 (Homo sapiens, UniProt P41161 1-510); settings: protein: recombinant; tags: N-terminal GST; dsDNA, one strand shown
Chain of ETV5 (P41161 whole entry): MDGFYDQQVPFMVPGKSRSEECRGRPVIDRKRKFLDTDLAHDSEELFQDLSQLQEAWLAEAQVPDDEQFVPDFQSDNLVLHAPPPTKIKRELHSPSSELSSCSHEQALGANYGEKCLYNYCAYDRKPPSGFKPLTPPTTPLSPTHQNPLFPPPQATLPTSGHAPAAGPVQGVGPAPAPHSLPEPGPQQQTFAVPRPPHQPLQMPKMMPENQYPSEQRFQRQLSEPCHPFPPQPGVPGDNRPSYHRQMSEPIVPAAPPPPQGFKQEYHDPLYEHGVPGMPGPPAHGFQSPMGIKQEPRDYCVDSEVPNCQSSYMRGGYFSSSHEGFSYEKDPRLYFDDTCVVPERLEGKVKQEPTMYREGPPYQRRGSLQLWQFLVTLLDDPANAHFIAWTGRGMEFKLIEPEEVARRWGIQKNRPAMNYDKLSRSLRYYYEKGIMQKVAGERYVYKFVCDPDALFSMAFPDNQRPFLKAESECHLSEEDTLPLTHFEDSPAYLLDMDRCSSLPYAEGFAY
Method in brief: as §1

HSF1 = HSF1 (Homo sapiens, UniProt Q00613 1-529); settings: protein: recombinant; tags: N-terminal GST; chain copies: 3; dsDNA, one strand shown
Chain of HSF1 (Q00613 whole entry): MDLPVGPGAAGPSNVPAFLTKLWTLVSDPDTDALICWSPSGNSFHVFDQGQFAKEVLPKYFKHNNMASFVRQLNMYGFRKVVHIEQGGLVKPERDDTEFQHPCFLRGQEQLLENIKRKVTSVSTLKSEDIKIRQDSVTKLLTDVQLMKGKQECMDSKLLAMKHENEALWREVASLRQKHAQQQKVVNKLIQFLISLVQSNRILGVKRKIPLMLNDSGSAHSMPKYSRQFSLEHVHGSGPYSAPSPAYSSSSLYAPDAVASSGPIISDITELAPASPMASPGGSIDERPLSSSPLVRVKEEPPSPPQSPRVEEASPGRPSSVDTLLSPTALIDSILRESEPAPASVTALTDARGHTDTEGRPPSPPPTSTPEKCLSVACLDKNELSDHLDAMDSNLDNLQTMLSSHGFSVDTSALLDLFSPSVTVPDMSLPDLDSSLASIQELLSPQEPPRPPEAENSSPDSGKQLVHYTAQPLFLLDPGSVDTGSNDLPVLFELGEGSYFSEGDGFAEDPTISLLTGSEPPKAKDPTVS
Method in brief: as §1

SPIC = target: T8, SPIC (Homo sapiens, UniProt Q8N5J4 1-248); settings: protein: recombinant; tags: N-terminal GST; dsDNA, one strand shown
T8 sequence: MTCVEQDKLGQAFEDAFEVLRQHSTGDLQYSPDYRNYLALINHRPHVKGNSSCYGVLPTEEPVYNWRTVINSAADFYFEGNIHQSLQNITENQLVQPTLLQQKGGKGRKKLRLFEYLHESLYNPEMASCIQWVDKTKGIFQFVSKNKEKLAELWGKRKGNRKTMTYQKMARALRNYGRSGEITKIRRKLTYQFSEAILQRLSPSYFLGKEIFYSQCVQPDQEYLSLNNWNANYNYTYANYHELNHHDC
Method in brief: as §1

ELF4 = ELF4 (Homo sapiens, UniProt Q99607 1-663); settings: protein: recombinant; tags: N-terminal GST; dsDNA, one strand shown
Chain of ELF4 (Q99607 whole entry): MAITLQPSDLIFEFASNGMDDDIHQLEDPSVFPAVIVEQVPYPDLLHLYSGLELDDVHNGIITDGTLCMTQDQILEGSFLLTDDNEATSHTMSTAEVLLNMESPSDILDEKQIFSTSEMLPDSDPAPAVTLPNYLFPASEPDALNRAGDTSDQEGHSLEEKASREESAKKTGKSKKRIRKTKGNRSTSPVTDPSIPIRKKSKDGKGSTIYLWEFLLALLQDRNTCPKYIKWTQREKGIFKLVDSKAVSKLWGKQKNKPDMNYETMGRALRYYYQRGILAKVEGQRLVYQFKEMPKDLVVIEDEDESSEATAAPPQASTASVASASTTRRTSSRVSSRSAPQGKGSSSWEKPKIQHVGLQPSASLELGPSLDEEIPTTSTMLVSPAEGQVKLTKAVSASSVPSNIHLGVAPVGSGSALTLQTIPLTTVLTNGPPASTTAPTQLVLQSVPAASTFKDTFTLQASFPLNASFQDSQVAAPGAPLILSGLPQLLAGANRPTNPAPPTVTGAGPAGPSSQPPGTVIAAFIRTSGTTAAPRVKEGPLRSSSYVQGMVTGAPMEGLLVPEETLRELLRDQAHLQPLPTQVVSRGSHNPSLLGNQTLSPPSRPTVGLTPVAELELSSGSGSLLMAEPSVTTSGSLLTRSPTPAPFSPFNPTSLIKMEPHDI
Method in brief: as §1

ELK4 = target: T9, ELK4 (Homo sapiens, UniProt P28324-2 1-405); settings: protein: recombinant; tags: N-terminal GST; dsDNA, one strand shown
T9 sequence: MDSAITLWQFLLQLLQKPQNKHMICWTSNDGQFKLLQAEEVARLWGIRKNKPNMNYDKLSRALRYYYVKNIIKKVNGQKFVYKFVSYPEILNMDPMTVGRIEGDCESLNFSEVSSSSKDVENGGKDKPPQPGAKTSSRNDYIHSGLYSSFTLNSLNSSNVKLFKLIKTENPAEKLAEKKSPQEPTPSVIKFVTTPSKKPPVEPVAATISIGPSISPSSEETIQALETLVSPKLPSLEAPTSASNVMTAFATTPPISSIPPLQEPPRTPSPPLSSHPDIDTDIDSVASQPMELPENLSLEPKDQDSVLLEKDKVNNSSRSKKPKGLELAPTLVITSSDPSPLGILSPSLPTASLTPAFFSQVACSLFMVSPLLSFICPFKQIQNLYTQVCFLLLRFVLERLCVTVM
Method in brief: as §1

ETV2 = target: T10, ETV2 (Homo sapiens, UniProt O00321 1-342); settings: protein: recombinant; tags: N-terminal GST; dsDNA, one strand shown
T10 sequence: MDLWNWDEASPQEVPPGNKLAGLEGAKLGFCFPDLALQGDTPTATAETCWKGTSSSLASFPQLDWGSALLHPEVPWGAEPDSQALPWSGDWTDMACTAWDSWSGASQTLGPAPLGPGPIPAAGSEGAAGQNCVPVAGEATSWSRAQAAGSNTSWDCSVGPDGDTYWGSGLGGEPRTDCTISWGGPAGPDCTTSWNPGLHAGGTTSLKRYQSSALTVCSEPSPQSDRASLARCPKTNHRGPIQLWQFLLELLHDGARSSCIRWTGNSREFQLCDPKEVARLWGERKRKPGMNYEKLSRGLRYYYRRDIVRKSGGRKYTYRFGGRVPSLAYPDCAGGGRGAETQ
Method in brief: as §1

ELF3 = target: T11, ELF3 (Homo sapiens, UniProt P78545 1-371); settings: protein: recombinant; tags: N-terminal GST; dsDNA, one strand shown
T11 sequence: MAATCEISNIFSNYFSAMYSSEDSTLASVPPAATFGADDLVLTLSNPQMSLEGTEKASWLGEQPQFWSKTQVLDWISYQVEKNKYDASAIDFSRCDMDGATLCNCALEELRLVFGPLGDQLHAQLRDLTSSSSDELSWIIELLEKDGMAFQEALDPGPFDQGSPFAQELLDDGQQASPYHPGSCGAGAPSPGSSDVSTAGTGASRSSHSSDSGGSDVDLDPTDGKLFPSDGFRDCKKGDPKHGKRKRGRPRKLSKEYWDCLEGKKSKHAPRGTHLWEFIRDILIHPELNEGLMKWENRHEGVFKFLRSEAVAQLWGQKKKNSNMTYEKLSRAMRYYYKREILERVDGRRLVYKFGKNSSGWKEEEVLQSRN
Method in brief: as §1

CRX = CRX (Homo sapiens, UniProt O43186 1-299); settings: protein: recombinant; tags: N-terminal GST; dsDNA, one strand shown
Chain of CRX (O43186 whole entry): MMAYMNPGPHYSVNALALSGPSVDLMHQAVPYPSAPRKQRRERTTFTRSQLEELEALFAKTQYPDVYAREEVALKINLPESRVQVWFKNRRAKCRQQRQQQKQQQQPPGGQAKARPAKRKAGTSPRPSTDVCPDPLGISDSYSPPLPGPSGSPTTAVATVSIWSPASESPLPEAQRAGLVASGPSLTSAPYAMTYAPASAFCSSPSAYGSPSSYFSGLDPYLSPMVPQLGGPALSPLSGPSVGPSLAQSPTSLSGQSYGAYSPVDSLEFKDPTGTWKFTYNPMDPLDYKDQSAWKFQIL
Method in brief: as §1

ETV1 = ETV1 (Homo sapiens, UniProt P50549 1-477); settings: protein: recombinant; tags: N-terminal GST; dsDNA, one strand shown
Chain of ETV1 (P50549 whole entry): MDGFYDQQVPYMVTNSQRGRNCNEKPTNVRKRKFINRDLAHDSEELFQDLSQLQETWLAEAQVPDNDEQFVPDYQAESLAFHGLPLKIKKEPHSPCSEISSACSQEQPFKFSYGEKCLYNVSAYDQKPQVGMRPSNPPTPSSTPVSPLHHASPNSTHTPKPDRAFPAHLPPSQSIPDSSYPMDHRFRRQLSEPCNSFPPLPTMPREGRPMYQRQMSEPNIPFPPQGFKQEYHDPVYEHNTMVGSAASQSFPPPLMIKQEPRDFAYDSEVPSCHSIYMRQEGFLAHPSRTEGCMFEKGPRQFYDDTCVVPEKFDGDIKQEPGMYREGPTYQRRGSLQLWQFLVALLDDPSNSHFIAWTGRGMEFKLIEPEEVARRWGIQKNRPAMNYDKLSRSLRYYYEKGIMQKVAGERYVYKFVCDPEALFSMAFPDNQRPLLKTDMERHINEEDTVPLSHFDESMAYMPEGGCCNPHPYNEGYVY
Method in brief: as §1

GTAATA
binding signal (FLI1): 1.12 fold enrichment (6-mer frequency, TF over GST control) | binding signal (ELK1): 1.21 fold enrichment (6-mer frequency, TF over GST control) | binding signal (GABPA): 1.09 fold enrichment (6-mer frequency, TF over GST control) | binding signal (ERG): 1.15 fold enrichment (6-mer frequency, TF over GST control) | binding signal (ELF1): 1.15 fold enrichment (6-mer frequency, TF over GST control) | binding signal (EHF): 1.2 fold enrichment (6-mer frequency, TF over GST control) | binding signal (SPI1): 1.11 fold enrichment (6-mer frequency, TF over GST control) | binding signal (SPIB): 1.24 fold enrichment (6-mer frequency, TF over GST control) | binding signal (ELK3): 1.01 fold enrichment (6-mer frequency, TF over GST control) | binding signal (FEV): 1.11 fold enrichment (6-mer frequency, TF over GST control) | binding signal (ETV5): 1.13 fold enrichment (6-mer frequency, TF over GST control) | binding signal (HSF1): 1.24 fold enrichment (6-mer frequency, TF over GST control) | binding signal (SPIC): 1.27 fold enrichment (6-mer frequency, TF over GST control) | binding signal (ELF4): 1.16 fold enrichment (6-mer frequency, TF over GST control) | binding signal (ELK4): 1.27 fold enrichment (6-mer frequency, TF over GST control) | binding signal (ETV2): 1.09 fold enrichment (6-mer frequency, TF over GST control) | binding signal (ELF3): 1.22 fold enrichment (6-mer frequency, TF over GST control) | binding signal (CRX): 1.52 fold enrichment (6-mer frequency, TF over GST control) | binding signal (ETV1): 1.13 fold enrichment (6-mer frequency, TF over GST control)

From paper PMC7862700, “An all-to-all approach to the identification of sequence-specific readers for epigenetic DNA modifications on cytosine”
